RORg inh: blocks mouse ROR gamma transcriptional activity; Potency, µM (highest dose often 53.6 µM), for inactives: at the top dose activity change, negative = inhibition, actives largely listed as inhibitors; P51450; Drosophila S2 Gal4-RORgamma UAS-luciferase reporter, 20 h; hit rate 5.4% among 310,000; AID 2551; also: potency is read from the fitted curve at half-maximal effect; nearly all actives have a fitted effect of over 60% in size
Target sequence (P51450 whole entry, looked up, the tested form may be a part): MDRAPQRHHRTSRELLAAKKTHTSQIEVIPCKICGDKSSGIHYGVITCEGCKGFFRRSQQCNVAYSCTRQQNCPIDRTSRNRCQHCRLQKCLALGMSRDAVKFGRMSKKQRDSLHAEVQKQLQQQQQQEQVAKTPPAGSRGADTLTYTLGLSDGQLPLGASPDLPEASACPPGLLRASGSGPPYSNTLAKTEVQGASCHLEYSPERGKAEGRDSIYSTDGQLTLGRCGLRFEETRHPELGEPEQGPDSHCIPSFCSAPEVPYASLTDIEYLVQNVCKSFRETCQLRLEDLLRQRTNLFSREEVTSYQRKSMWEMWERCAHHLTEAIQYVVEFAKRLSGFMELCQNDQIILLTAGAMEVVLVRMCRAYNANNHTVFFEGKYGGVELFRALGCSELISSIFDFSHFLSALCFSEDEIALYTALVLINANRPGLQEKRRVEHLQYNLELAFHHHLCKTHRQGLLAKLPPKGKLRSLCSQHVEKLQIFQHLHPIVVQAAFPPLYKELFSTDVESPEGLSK
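ROR gamma transcriptional activity was tracked as Gal4-UAS luciferase output in stably transfected Drosophila Schneider cells, with compound added 1 hr before 700 uM copper sulfate induction and a 20 hr ambient-temperature incubation.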
Gal4-VP16 FLuc: counter-screen for ROR gamma inhibitors: Gal4-VP16 reporter; Drosophila S2 Gal4-VP16 UAS-luciferase, luminescence, 20 h; Potency, µM (doses to about 53.6 µM), for the others: top-dose activity, negative = inhibition, usual class: inhibitors; hit rate 3.5% among 310,000;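 also: Gal4-VP16 expression switched on by copper sulfate through the metallothionein promoter; potency is read from the fitted curve at half-maximal effect; nearly all actives have a fitted effect of over 50% in size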
ELG1 repair inh: inhibitors of ELG1-dependent DNA repair in HEK293T cells | HEK293T ELG1-luciferase reporter, luminescence, 16 h; DNA damage induced by 5-fluorouridine | AID 504467 | Potency, µM (highest dose often 46.1 µM), inactives show top-dose activity change, negative = inhibition, usual class: inhibitors | hit rate 2.3% among 330,000; also: potency is read from the fitted curve at half-maximal effect; nearly all actives have a fitted effect of over 55% in size
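Overnight (16 hr) co-exposure of 2,000 cells/well to 5-fluorouridine and compound at 37 °C preceded detection. Luciferase was quantified via ONE-Glo luminescence; loss of signal denotes inhibition.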
IL1B secr inh: blocks inflammasome-driven IL-1 beta release. activity change, % at 57.5 µM. AID 743279. hit rate 4.7% among 360,000. THP-1 LPS/ATP IL-1B secretion, AlphaLISA, 16 h; active compounds read low; in the data active = activity change below about -50%; inconclusive = mostly about -30% to -49%
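THP-1 cells pretreated 1 hr with compounds (up to 57.5 uM final), then stimulated with LPS (250 ng/mL final) plus ATP (1.25 mM final); secreted IL-1B measured by AlphaLISA after 16 hr, decreased signal indicating inhibition.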
DT40 TDP1 CPT: DT40-hTDP1 cell growth loss with CPT | AID 686979 | chicken DT40 Tdp1-/-;hTDP1 cells + 20 nM CPT, ATP luminescence, 48 h | hit rate 12% among 420,000 | Potency, µM (series often up to 46.2 µM), for the others: top-dose activity change, negative = growth inhibition, hits mostly inhibitors; also: potency is read from the fitted curve at half-maximal effect; nearly all actives have a fitted effect of over 55% in size
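Chicken DT40 Tdp1-/- cells complemented with human TDP1, 400 cells/well, exposed to compounds plus 20 nM camptothecin for at least 48 h at 37 C; viability read as ATP content by CellTiter-Glo luminescence.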
TDP1 cell noCPT: qHTS for Inhibitors of human tyrosyl-DNA phosphodiesterase 1 (TDP1): qHTS in cells in absence of CPT. DT40 Tdp1-/- hTDP1 cells, no CPT, ATP luminescence, 48 h. Potency, µM (doses to about 46.2 µM), for inactives: top-dose activity change, negative = growth inhibition, most hits filed as inhibitors. hit rate 15% among 420,000. AID 686978, 2013; also: potency is read from the fitted curve at half-maximal effect; nearly all actives have a fitted effect of over 55% in size
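Luminescent ATP content (CellTiter-Glo) served as the growth readout. Knockout chicken DT40 cells expressing human TDP1 were exposed to compounds without camptothecin for a minimum 48 hr at 37 °C.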
Active calls of the source: *; ? = inconclusive; nt = no result given. This is a sample that favours compounds with a hit; in the whole collection about 21% have one here. Unless noted, calls follow the shape of the dose curve; as a rule, active = well fitted curve in the direction sought with a large enough effect; inconclusive = small, poorly fitted or top-dose-only effect, or another doubt; inactive = no such curve, though single readings can be large; an effect the other way counts as inactive or inconclusive. % is scaled to controls: 0 for no effect and ±100 for the full control effect.

SMILES | RORg inh | Gal4-VP16 FLuc | ELG1 repair inh | IL1B secr inh | DT40 TDP1 CPT | TDP1 cell noCPT
Nn1c(COc2ccccc2F)nnc1SCC(=O)NCC1CCCO1 (stereo not given) | nt | nt | nt | -6 | -2% | 3%
Cc1cccc(C)c1-n1nnnc1C1(C)CCC(=O)N1CCc1ccc(O)cc1 (stereo not given) | nt | nt | nt | 33 | ? | ?
c1ccc(Nc2ncncc2-c2ccc3c(c2)OCO3)cc1 | -8% | -11% | nt | nt | -17% | -13%
COc1ccc(CNC(=O)C2CCN(C(=O)c3csc(Nc4ccc(C)cc4)n3)CC2)cc1 | 41% | 9% | ? | -53* | ? | ?
O=C(NCc1ccccc1)c1csc2c1CCCC2 | 13% | 21% | 29% | -2 | ? | ?
O=C(Nc1ccc(Cl)cc1)c1cc(Br)ccc1OCC(=O)N1CCOCC1 | 13% | -14% | ? | -92* | ? | ?
CCOC(=O)CN(c1cc([N+](=O)[O-])ccc1OC)S(C)(=O)=O | -17% | ? | 23% | -60* | 1% | -2%
COc1ccc(C(C[N+](=O)[O-])C2(c3ccc(OC)c(OC)c3)C(=O)c3ccccc3C2=O)cc1 (stereo not given) | ? | 18µM* | ? | -102* | ? | 4.1µM*
Cn1ccnc1-c1nc2ccccc2[nH]c1=O | 3.5µM* | 3.5µM* | 14% | 27 | 2% | -10%
COc1ccc(-n2cc(C#N)c(=O)n(Cc3ccc(F)cc3)c2=O)cc1 | 23% | -7% | ? | 32 | 21µM* | 15µM*
COc1ccc(-c2cc(C(=O)N3CC(C)CC(C)C3)c3ccccc3n2)cc1 (stereo not given) | nt | nt | -1% | ? | ? | 21µM*
Cc1ccc2cc(CCNC(=O)c3ccc4c(c3)OCO4)c(=O)[nH]c2c1C | ? | 0% | ? | 0 | 21µM* | 15µM*
COc1ccc(C)cc1N(CC(=O)N1CCCCCC1)S(=O)(=O)c1ccc(C)cc1 | 27% | -6% | -8% | -11 | ? | ?
CN1CCN(C(=O)c2ccc(CS(=O)Cc3ccc(Cl)cc3)o2)CC1 (stereo not given) | -11% | 3% | -1% | -13 | -3% | 7%
OC(CNCc1ccco1)Cn1c2ccc(Br)cc2c2cc(Br)ccc21 (stereo not given) | -13% | ? | ? | -59* | 15µM* | 18µM*
COC(=O)N1C/C=C\C(c2ccc(OC)cc2)N(Cc2ccc(F)cc2)C(=O)C1 (stereo not given) | 27% | 11% | 18% | -6 | -19% | -8%
N#Cc1cccc(C(=O)C(=O)N2CCC(Cc3ccccc3)CC2)c1 | nt | nt | nt | 11 | ? | ?
Cc1ccsc1C(=O)N(c1nc2ccccc2s1)c1c(C)cccc1C | -26% | -2% | -13% | -1 | ? | 23µM*
N#CCOc1ccc2oc(-c3ccco3)cc(=O)c2c1 | 24% | 10% | ? | nt | nt | nt
CCC(=O)NC(=S)Nc1ccc(OC)cc1OC | 11µM* | ? | ? | -1 | ? | ?
CCCCN1C2=NCCCN2c2cc(C)c(C)cc21 | -22% | -8% | ? | -3 | 18µM* | 23µM*
N#C/C(=C(/O)CN1CCOCC1)c1nc2ccccc2s1 | 22% | -1% | 22% | 2 | 8% | -28%
COc1ccc(C(=O)Nc2ccc3nc(N4CCOCC4)sc3c2)cc1OC | nt | nt | ? | 48 | -17% | -2%
O=C(C1CCC1)N1CCc2cc(S(=O)(=O)N3CCCCC3)ccc21 | 13% | 9% | ? | 7 | ? | ?
COCCn1c(C)cc(C(=O)CSc2nnc(C)s2)c1C | 0.71µM* | 1µM* | nt | 5 | -23% | -22%
SMILES | RORg inh | Gal4-VP16 FLuc | ELG1 repair inh | IL1B secr inh | DT40 TDP1 CPT | TDP1 cell noCPT
CCOc1ccc(CCNC(=O)c2[nH]c3cc(OC)ccc3c2Sc2ccccc2)cc1OCC | nt | nt | nt | nt | ? | -18%
COC(=O)c1c(C)oc2ccc(N(C(=O)c3ccncc3)S(=O)(=O)c3ccc4ccccc4c3)cc12 | ? | 3.5µM* | -27% | 24 | 23µM* | 15µM*
O=C(CCn1cnc2ccccc2c1=O)Nc1nc(-c2ccc(Br)cc2)cs1 | 39% | -6% | 29% | -9 | ? | 16µM*
COc1ccc(F)cc1-c1cc(C(=O)Nc2ccc(C)c(NS(C)(=O)=O)c2)[nH]n1 | nt | nt | nt | -54* | 18µM* | 16µM*
Cc1cc(C)cc(NC(=O)N2CCC(NC(=O)c3ccccc3C)CC2)c1 | 1% | -11% | -6% | 7 | -2% | -19%
COc1ccc(-c2cc(C(F)(F)F)nc(-n3cncn3)n2)cc1 | -1% | 1% | ? | -11 | -15% | -27%
COc1ccc(N(Cc2cc(=O)[nH]c3ccccc23)C(=O)C(C)C)cc1 | 32% | 4% | -12% | 54 | 4% | -2%
CC(C)(C)c1ccc(Oc2ccc(NC(=O)c3ccco3)cn2)cc1 | ? | ? | -22% | -12 | 1.8µM* | 1.6µM*
Cc1cc(NC(=O)c2cc(-c3ccc(OC(C)C)cc3)nc3ccccc23)no1 | -12% | 3% | -26% | -3 | -61% | 8.2µM*
Cn1c(CN2CCN(S(C)(=O)=O)CC2)nc2cc([N+](=O)[O-])ccc21 | ? | -5% | -1% | -16 | -24% | -24%
CCOC(=O)NC[C@H](Cc1ccc(OCCc2nc(-c3ccccc3)oc2C)cc1)N/C(C)=C\C(=O)c1ccc(C(F)(F)F)cc1 | 10% | -4% | nt | nt | nt | nt
